In PubChem BioAssay AID651599 (National Center for Advancing Translational Sciences (NCATS), 2012):
Inconclusive results are not listed. Calls come from the whole dose curve; as a rule, active = well fitted inhibition curve with a large enough effect; inconclusive = small, poorly fitted or top-dose-only effect; inactive = no such curve, though single readings can be large or run the other way.

Biological target: Tumor susceptibility gene 101 protein (Homo sapiens) (UniProt Q99816)
Assay: qHTS Assay for Iinhibitors of HIV-1 Budding by Blocking the Interaction of PTAP/TSG101: Hit Validation in TR assay
Conditions: Tsg101 binding domain + Texas Red-labeled PTAP peptide, fluorescence polarization, 20 min; series mostly up to 57.5 µM; activity change, negative = inhibition: at the top concentration
Outline: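 Fluorescence polarization: Tsg101 binding domain (10 uM final) with Texas Red-labelled PTAP peptide (50 nM final) in HEPES pH 7.5, 0.15 M NaCl, Tween 20, EDTA, TCEP; 20 min binding at room temperature after compound addition.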
% is set by controls: 0 for no effect and ±100 for the full control effect.

Chain of Tumor susceptibility gene 101 protein (Homo sapiens) (Q99816 whole entry, looked up): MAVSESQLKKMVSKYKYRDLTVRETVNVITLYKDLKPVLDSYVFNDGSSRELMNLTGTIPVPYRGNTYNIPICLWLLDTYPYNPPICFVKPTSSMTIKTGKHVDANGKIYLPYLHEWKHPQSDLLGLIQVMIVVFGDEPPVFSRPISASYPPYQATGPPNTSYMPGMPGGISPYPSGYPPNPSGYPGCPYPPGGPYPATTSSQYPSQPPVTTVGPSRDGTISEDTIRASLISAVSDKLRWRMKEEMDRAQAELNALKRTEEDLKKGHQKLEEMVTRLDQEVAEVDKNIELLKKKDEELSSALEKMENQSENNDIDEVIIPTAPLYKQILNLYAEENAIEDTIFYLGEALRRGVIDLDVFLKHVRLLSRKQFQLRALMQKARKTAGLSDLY

Activity change, negative = inhibition, inactive:
N#C/C(=C\C=C\c1ccccc1)c1nc(-c2ccc3c(c2)OCO3)cs1 62.8%
CCN(C(=O)c1sc2nc3n(c(=O)c2c1C)CCCC3)c1ccccc1F -29.3%
O=C(NCc1cc(C(F)(F)F)ccc1Cl)c1cccc2c1C(=O)c1ccc(N3CCC(Cc4ccccc4)CC3)cc1S2(=O)=O 7.52%
CN1C(=O)c2cccc3c(N)ccc(c23)C1=O 2.6%
Cc1ccc(N=Cc2c(O)ccc3ccccc23)cc1F 18.9%
CCOC(=O)/C(C#N)=C(C)/C=C1\Sc2ccccc2N1CC 23.7%
CSCC(C)N1CCC(n2nccc2NC(=O)CCCc2ccccc2)CC1 (configuration not stated) 15.5%
Cc1ccccc1C1CC(=O)Oc2cc(O)ccc21 (configuration not stated) -17.9%
O=c1c(/C=C(\O)c2ccc(F)cc2)nc2ccccc2n1-c1ccccc1 -4.58%
Nc1c(C(=O)C2CC2)sc2nc(-c3ccccc3)cc(C(F)(F)F)c12 19.3%
O=C(/C=C/c1ccc(Cl)cc1Cl)c1nc2ccccc2[nH]1 1.89%
O=C(NC1CC1)c1cccc2c1C(=O)c1ccc(N3CCC(Cc4ccccc4)CC3)cc1S2(=O)=O 11.3%
COc1ccc(-c2cc(C(F)(F)F)c3c(N)c(C(=O)NCCSC)sc3n2)cc1 -20.5%
COCCCNC(=O)C(C#N)c1nc2ccccc2nc1N1CCCC1 (configuration not stated) 25.7%
Cc1ccc(Nc2ccc([N+](=O)[O-])ccc2=O)cc1 -6.67%
Cc1cccc(N2C(=O)c3cccc4c(N(C)CCO)ccc(c34)C2=O)c1 -10.9%
CC1(C)CC(=O)C2=C(C1)OC(N)=C(C#N)C2c1cc2c(cc1[N+](=O)[O-])OCO2 (configuration not stated) -1.84%
